# In PubChem BioAssay (Tox21):
# Several values for one entry are separate records, joined by “and”; a condition that tells them apart may be missing. Equal values may be shown once. Results filed as inconclusive are left out. Where a call stands in place of a potency, no number is given. A structure can be active in one record and inactive in another. Activity calls are given as the source filed them. Unless noted, calls follow the shape of the dose curve; as a rule, active = well fitted curve in the direction sought with a large enough effect in the repeat runs; inconclusive = weak or mixed curves; inactive = no such curve, though single readings can be large; an effect the other way counts as inactive or inconclusive.
# How the values were obtained:
# [1] = Caspase-3/7 induction in HepG2 cells by small molecules, qHTS assay (AID 1346978); also: nearly all actives have a fitted effect of over 15% in size; also: potency is read from the fitted curve at half-maximal effect
# Outline: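 Caspase-3/7 induction was measured by Caspase-Glo 3/7 luminescence (30 min, room temperature) after a 17 hr compound exposure of wild-type HepG2 cells seeded at 2,000 per well and pre-incubated 5 hr.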
# [2] = Caspase-3/7 induction in CHO-K1 cells by small molecules, qHTS cell viability counter screen (AID 1346979); also: nearly all actives have a fitted effect of over 35% in size; also: potency is read from the fitted curve at half-maximal effect
# Outline: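 Viability readout by fluorescence (CellTiter-Fluor) on wild-type CHO-K1 cells exposed for 16hr at 37C and 5% CO2 to compounds delivered in DMSO; reagent incubated 1hr before reading.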
# [3] = Caspase-3/7 induction in CHO-K1 cells by small molecules, qHTS assay (AID 1346980); also: nearly all actives have a fitted effect of over 15% in size; also: potency is read from the fitted curve at half-maximal effect
# Outline: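 Luminescent Caspase-Glo 3/7 read (30min, room temperature) quantified apoptosis induction. Cells were wild-type CHO-K1, treated with compound for 17hr at 37 C and 5% CO2.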
# [4] = Caspase-3/7 induction in HepG2 cells by small molecules, qHTS cell viability counter screen (AID 1346981); also: nearly all actives have a fitted effect of over 30% in size; also: potency is read from the fitted curve at half-maximal effect
# Outline: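 Counter screen for cytotoxicity: HepG2 exposed 16 hr to compounds, then CellTiter-Fluor viability signal (fluorescence, 1 hr reagent incubation).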
# [5] = target: Nuclear receptor subfamily 1 group I member 2 (Homo sapiens) (UniProt O75469); assay: Human pregnane X receptor (PXR) small molecule agonists, qHTS assay (AID 1346982); also: nearly all actives have a fitted effect of over 35% in size; also: potency is read from the fitted curve at half-maximal effect
# Nuclear receptor subfamily 1 group I member 2 (Homo sapiens), sequence (O75469 whole entry, looked up): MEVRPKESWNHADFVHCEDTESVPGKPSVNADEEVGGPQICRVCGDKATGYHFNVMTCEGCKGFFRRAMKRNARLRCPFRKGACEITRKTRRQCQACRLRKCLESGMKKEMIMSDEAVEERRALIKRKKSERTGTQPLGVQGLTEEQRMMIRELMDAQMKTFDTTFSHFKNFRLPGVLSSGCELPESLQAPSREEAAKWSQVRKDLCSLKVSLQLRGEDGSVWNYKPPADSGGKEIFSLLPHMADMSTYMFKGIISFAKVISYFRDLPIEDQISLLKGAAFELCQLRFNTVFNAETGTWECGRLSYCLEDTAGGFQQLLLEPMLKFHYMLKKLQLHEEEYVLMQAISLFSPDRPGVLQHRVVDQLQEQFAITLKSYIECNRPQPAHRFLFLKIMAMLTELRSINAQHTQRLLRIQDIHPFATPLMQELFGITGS
# Outline: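 Luminescence (ONE-Glo, 30 min RT) after 24 hr compound exposure of PXR-Luc HepG2 cells; cells rested 5 hr post-plating in 5% charcoal-stripped FBS medium.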
# [6] = target: Acetylcholinesterase (Homo sapiens) (UniProt P22303); assay: Acetylcholinesterase (AChE) small molecule antagonists: colormetric cell-based qHTS assay (AID 1347395; calls by dose curve; also: nearly all actives have a fitted effect of over 30% in size; also: potency is read from the fitted curve at half-maximal effect)
# Acetylcholinesterase (Homo sapiens), sequence (P22303 whole entry, looked up): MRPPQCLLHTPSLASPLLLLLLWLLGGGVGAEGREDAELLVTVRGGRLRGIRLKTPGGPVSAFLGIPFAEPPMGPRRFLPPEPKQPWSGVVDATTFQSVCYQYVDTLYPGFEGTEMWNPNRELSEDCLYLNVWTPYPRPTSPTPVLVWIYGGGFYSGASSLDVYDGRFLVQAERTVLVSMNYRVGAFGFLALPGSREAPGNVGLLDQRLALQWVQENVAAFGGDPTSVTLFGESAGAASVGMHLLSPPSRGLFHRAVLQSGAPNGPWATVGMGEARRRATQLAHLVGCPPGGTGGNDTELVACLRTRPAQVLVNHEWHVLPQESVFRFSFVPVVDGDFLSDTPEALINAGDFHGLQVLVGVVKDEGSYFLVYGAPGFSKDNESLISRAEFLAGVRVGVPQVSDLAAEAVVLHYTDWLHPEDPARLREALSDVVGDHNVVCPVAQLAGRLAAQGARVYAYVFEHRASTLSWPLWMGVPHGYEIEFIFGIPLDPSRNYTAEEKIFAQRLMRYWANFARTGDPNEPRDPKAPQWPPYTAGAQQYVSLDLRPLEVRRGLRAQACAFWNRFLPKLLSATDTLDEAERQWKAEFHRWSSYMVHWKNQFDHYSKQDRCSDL
# Outline: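 Homogeneous whole-cell format. SH-SY5Y cells seeded overnight, dosed with compound (30 min, 37 C, 5% CO2), then given DTNB/acetylthiocholine cocktail for 90 min at 37 C; colorimetric signal.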
# [7] = target: Acetylcholinesterase (Homo sapiens) (UniProt P22303); assay: Acetylcholinesterase (AChE) small molecule antagonists: enzyme-based qHTS assay (AID 1347397; calls by dose curve; also: nearly all actives have a fitted effect of over 55% in size; also: potency is read from the fitted curve at half-maximal effect); settings: Potency: AChE enzyme activity inhibition
# Outline: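 Absorbance-based detection of thiocholine with DTNB served as the read-out. Recombinant human AChE was exposed to compound for 30 min at RT before a 10 min RT incubation with acetylthiocholine.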
# [8] = target: Acetylcholinesterase (Homo sapiens) (UniProt P22303); assay: Acetylcholinesterase (AChE) small molecule antagonists: fluorescence cell-based qHTS assay (AID 1347398; calls by dose curve; also: nearly all actives have a fitted effect of over 50% in size; also: potency is read from the fitted curve at half-maximal effect); settings: Potency: AChE activity
# Outline: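 Fluorimetric cell-based assay: intact SH-SY5Y cells, 30 min compound preincubation at 37 C, acetylthiocholine substrate with thiol probe Thiolite Green, 40 min RT development, fluorescence 490/520 nm.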
# [9] = target: Acetylcholinesterase (Homo sapiens) (UniProt P22303); assay: Acetylcholinesterase (AChE) small molecule antagonists: enzyme-based qHTS assay with human liver microsomes (AID 1347399; calls by dose curve; also: nearly all actives have a fitted effect of over 60% in size; also: potency is read from the fitted curve at half-maximal effect); settings: Potency: qHTS inhibition
# Outline: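 Recombinant human AChE (50 mU/mL in the enzyme mix) and human liver microsomes (0.25 mg/mL final) were preincubated with compound and NADPH (0.25 mg/mL final) for 30 min at 37 C. Acetylthiocholine/DTNB was then added; thiocholine was read colorimetrically after 10 min at room temperature.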
# [10] = target: Cytochrome P450 2D6 (Homo sapiens) (UniProt P10635); assay: Cytochrome P450 Family 2 Subfamily D Member 6 (CYP2D6) small molecule antagonists: luciferase reporter qHTS assay (AID 1671196); also: nearly all actives have a fitted effect of over 50% in size; also: potency is read from the fitted curve at half-maximal effect
# Cytochrome P450 2D6 (Homo sapiens), sequence (P10635 whole entry, looked up): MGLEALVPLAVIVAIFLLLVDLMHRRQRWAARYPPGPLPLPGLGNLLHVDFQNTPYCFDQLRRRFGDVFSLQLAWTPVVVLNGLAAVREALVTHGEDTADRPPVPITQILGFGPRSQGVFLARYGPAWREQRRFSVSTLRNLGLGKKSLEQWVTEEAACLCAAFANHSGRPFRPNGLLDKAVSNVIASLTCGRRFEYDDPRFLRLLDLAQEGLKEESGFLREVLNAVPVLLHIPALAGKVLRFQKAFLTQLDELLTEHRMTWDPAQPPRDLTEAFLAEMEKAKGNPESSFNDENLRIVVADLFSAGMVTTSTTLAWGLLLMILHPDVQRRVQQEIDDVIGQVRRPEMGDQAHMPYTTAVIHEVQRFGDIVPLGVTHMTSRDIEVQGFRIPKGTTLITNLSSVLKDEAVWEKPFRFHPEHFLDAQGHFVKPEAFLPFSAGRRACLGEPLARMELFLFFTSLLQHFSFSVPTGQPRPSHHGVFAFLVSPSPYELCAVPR
# Outline: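 Inhibition of CYP2D6 was gauged by loss of luminescence, since light produced tracks the luciferin generated from a proluciferin substrate. A 10 min room-temperature preincubation preceded 1 h NADPH-supported turnover.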
# [11] = target: Cytochrome P450 2C19 (Homo sapiens) (UniProt P33261); assay: Cytochrome P450 Family 2 Subfamily C Member 19 (CYP2C19) small molecule antagonists: luciferase reporter qHTS assay (AID 1671197); also: nearly all actives have a fitted effect of over 65% in size; also: potency is read from the fitted curve at half-maximal effect
# Outline: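 Luminescent readout of CYP2C19 activity: luciferin product detected 20 min after adding detection reagent. Before that, compound and enzyme-substrate mix preincubated 10 min at room temperature; NADPH-regenerating system started a 1 h, 37C reaction. Ketoconazole as positive control.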
# [12] = target: Cytochrome P450 2C9 (Homo sapiens) (UniProt P11712); assay: Cytochrome P450 Family 2 Subfamily C Member 9 (CYP2C9) small molecule antagonists: luciferase reporter qHTS assay (AID 1671198); also: nearly all actives have a fitted effect of over 50% in size; also: potency is read from the fitted curve at half-maximal effect
# Cytochrome P450 2C9 (Homo sapiens), sequence (P11712 whole entry, looked up): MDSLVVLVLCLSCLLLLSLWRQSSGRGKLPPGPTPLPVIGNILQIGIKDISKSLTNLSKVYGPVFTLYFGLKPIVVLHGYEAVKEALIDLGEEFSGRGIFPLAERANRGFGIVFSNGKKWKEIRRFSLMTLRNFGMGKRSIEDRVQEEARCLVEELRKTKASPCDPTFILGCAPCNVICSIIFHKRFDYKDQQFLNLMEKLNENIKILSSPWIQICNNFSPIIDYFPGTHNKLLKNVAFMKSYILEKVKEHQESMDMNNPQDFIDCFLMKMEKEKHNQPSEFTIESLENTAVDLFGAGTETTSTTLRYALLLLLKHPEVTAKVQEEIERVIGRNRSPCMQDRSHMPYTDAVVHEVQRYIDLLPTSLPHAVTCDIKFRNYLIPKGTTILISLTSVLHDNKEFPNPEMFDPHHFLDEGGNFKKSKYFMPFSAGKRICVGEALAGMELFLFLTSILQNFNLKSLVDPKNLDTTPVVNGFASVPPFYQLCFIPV
# Outline: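 Enzyme-substrate mix preincubated with compound 10 min at room temperature; reaction started with NADPH regeneration solution, 1 h 37C. Luminescent luciferin product read after 20 min detection reagent.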
# [13] = target: Cytochrome P450 1A2 (Homo sapiens) (UniProt P05177); assay: Cytochrome P450 Family 1 Subfamily A Member 2 (CYP1A2) small molecule antagonists: luciferase reporter qHTS assay (AID 1671199); also: nearly all actives have a fitted effect of over 50% in size; also: potency is read from the fitted curve at half-maximal effect
# Cytochrome P450 1A2 (Homo sapiens), sequence (P05177 whole entry, looked up): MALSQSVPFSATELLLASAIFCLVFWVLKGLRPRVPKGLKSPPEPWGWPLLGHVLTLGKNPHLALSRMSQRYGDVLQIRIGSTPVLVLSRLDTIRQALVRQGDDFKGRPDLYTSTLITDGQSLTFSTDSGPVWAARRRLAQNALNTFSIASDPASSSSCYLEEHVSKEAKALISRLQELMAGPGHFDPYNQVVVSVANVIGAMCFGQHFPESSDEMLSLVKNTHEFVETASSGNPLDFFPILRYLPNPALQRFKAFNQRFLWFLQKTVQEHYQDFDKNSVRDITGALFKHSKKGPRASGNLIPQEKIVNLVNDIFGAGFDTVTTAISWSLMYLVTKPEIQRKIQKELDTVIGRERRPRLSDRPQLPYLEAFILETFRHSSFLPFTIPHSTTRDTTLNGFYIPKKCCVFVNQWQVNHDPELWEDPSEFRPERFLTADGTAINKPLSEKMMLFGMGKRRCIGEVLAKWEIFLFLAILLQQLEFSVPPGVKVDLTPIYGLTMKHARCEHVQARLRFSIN
# Outline: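 Signal from luciferin formed by CYP1A2 from a proluciferin substrate is read as luminescence, expressed in relative luminescence units. Compounds sit with enzyme 10 min, NADPH-driven reaction runs 1 h, all at room temperature.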
# [14] = target: Voltage-gated inwardly rectifying potassium channel KCNH2 (Homo sapiens) (UniProt Q12809); assay: Human Ether-a-go-go-Related Gene (hERG) channel small molecule antagonists: fluorescence cell-based qHTS assay (AID 1671200); also: nearly all actives have a fitted effect of over 50% in size; also: potency is read from the fitted curve at half-maximal effect
# Voltage-gated inwardly rectifying potassium channel KCNH2 (Homo sapiens), sequence (Q12809 whole entry, looked up): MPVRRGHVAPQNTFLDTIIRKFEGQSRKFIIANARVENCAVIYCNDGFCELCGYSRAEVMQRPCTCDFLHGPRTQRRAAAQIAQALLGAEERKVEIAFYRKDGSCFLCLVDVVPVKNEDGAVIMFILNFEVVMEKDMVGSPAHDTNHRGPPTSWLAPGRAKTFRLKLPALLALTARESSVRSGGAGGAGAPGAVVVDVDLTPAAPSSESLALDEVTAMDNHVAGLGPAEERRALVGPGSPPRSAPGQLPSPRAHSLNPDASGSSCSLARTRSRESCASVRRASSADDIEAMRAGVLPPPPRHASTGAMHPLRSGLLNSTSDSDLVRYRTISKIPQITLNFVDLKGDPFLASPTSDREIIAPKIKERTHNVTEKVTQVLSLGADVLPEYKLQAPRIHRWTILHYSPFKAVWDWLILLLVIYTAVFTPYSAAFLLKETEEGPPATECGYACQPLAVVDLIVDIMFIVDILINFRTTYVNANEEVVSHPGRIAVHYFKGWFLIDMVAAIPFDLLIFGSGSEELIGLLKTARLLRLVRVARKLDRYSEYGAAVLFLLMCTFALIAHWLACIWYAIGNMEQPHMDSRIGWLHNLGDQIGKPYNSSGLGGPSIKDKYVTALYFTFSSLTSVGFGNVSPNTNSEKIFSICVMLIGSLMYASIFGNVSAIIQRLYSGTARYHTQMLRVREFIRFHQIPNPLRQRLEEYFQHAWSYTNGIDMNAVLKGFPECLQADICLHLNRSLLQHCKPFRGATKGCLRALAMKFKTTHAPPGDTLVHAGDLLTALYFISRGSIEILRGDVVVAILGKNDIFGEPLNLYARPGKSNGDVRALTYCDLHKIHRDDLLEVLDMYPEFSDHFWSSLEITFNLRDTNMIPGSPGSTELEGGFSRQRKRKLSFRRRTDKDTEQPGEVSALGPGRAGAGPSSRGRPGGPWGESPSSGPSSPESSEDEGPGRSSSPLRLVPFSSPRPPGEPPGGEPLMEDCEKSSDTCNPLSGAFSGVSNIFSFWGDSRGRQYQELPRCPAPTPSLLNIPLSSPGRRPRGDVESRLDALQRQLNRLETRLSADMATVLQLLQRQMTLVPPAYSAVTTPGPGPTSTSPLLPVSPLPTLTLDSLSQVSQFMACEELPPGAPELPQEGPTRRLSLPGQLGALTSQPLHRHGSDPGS
# Outline: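 Thallium served as the potassium surrogate; its influx into dye-loaded U2OS cells carrying the channel was measured by fluorescence over 2 min.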
# [15] = target: Cytochrome P450 3A4 (Homo sapiens) (UniProt P08684); assay: Cytochrome P450 Family 3 Subfamily A Member 4 (CYP3A4) small molecule antagonists: luciferase reporter qHTS assay (AID 1671201); also: nearly all actives have a fitted effect of over 50% in size; also: potency is read from the fitted curve at half-maximal effect
# Cytochrome P450 3A4 (Homo sapiens), sequence (P08684 whole entry, looked up): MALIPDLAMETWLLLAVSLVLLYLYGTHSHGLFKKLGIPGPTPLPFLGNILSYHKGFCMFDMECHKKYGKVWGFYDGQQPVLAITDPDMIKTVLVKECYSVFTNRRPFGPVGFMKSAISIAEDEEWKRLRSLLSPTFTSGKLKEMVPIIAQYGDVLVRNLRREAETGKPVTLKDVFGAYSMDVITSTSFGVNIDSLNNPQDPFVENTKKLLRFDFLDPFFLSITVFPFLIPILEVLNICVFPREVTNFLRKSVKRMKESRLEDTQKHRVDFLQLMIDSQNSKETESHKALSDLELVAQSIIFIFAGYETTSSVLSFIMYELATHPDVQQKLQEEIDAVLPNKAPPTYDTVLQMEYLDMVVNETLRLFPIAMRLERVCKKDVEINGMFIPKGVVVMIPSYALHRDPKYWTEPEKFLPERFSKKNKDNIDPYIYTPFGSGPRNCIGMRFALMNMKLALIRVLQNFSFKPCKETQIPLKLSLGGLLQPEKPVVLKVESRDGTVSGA
# Outline: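 Relative luminescence units after 20 min with luciferin detection reagent served as read-out. Beforehand, CYP3A4 turned over a proluciferin substrate for 1 h at room temperature with NADPH regeneration, following 10 min compound preincubation.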
# [16] = target: Nuclear receptor subfamily 1 group I member 2 (Rattus norvegicus) (UniProt Q9R1A7); assay: Rat pregnane X receptor (rPXR) activation by small molecules, qHTS assay (AID 1346983); settings: rPXR luciferase reporter cells, One-Glo luminescence, 24 h; stronger effect = higher value; also: nearly all actives have a fitted effect of over 20% in size
# Nuclear receptor subfamily 1 group I member 2 (Rattus norvegicus), sequence (Q9R1A7 whole entry, looked up): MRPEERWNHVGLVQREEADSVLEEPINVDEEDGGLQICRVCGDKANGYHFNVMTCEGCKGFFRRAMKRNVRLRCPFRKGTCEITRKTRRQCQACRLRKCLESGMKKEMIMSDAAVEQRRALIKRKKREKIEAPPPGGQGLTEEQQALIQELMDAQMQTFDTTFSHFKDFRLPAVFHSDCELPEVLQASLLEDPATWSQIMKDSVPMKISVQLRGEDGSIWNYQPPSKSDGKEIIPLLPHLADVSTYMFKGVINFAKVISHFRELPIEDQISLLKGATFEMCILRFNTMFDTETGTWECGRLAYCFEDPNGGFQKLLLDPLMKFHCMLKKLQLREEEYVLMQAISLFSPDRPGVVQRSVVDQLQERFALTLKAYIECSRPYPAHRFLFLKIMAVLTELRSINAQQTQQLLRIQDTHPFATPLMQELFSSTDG
# Outline: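 Luminescent readout (One-Glo luciferase, 30 min room temperature) followed 24 hr compound treatment at 37 C of rPXR cells plated 2,000 per well and preincubated 5hr; qHTS format with compounds delivered in DMSO.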
# [17] = target: Nuclear receptor subfamily 1 group I member 2 (Homo sapiens) (UniProt O75469); assay: CYP3A4 induction through human pregnane X receptor (PXR) by small molecules, qHTS assay (AID 1346984); also: nearly all actives have a fitted effect of over 40% in size; also: potency is read from the fitted curve at half-maximal effect
# Outline: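 DPX-2 reporter cells; 24h cpd, 37C; Luciferin-IPA 3uM final x3h; One-Glo 30 min RT; lumi read.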
# [18] = target: Nuclear receptor subfamily 1 group I member 2 (Homo sapiens) (UniProt O75469); assay: Human pregnane X receptor (PXR) activation by small molecules, qHTS assay (AID 1346985); also: nearly all actives have a fitted effect of over 40% in size
# Outline: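 DPX-2 cells (HepG2 co-transfected with a PXR response element and a CYP3A4-promoter luciferase construct) were seeded at 2,000 per well, rested 5 hr at 37C, then exposed to DMSO-dissolved compounds for 24 hr. Activation was read as luciferase luminescence.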
Structure (SMILES),Potency [1],Potency [2],Potency [3],Potency [4],Potency [5],Potency [6],Potency [7],Potency [8],Potency [9],Potency [10],Potency [11],Potency [12],Potency [13],Potency [14],Potency [15],max activation [16],Potency [17],outcome [18]
ClC(Cl)=C(Cl)C(Cl)=C(Cl)Cl,inactive,inactive,inactive,inactive,inactive,inactive,inactive,inactive,inactive,inactive,inactive,inactive,inactive,inactive,inactive,,,
O=[N+]([O-])c1ccc(Cl)c([N+](=O)[O-])c1,inactive,6.96 µM (active) and 12.2 µM (active),inactive,55.3 µM (active) and 48.6 µM (active),9.84 µM (active) and 15.4 µM (active),64.3 µM (active) and 63.3 µM (active),inactive,inactive,inactive,,40.6 µM (active) and 79.6 µM (active),,12.8 µM (active) and 11.2 µM (active),inactive,inactive,,,
O=C1CCCO1,inactive,inactive,inactive,inactive,inactive,inactive,inactive,inactive,inactive,inactive,inactive,inactive,34.7 µM (active) and inactive,inactive,inactive,,,
COc1ccc(O)c(C(C)(C)C)c1,inactive,inactive,inactive,inactive,inactive,inactive,inactive,inactive,inactive,,7.99 µM (active) and 5.64 µM (active),25.3 µM (active) and 31.7 µM (active),39.9 µM (active),inactive,,,,
[CH3][Sn]([Cl])([Cl])[Cl],inactive,inactive,inactive,inactive,inactive,inactive,inactive,inactive,inactive,32.4 µM (active) and inactive,inactive,inactive,inactive,inactive,inactive,,,
CC(C)Nc1nc(Cl)nc(NC(C)C)n1,inactive,inactive,inactive,inactive,54.4 µM (active) and 24.3 µM (active),inactive and 31.7 µM (active),inactive and 71 µM (active),inactive and 31.7 µM (active),inactive,inactive,inactive and 35.6 µM (active),inactive,10 µM (active) and 20 µM (active),inactive,inactive,,,
CC(C)=CC1C(C(=O)OCN2C(=O)C3=C(CCCC3)C2=O)C1(C)C (centres undefined),inactive,inactive,inactive,inactive,61.1 µM (active) and 29.8 µM (active),inactive,inactive,inactive,inactive,22.4 µM (active) and 15.5 µM (active),8.94 µM (active) and 3.89 µM (active),35.6 µM (active) and 27.5 µM (active),inactive,38.9 µM (active),,-0.665% (inactive),12.6 µM (active),
S=c1[nH]c2ccccc2[nH]1,inactive,13.7 µM (active) and inactive,inactive,inactive,68.7 µM (active),inactive,35.7 µM (active) and inactive,10.1 µM (active) and inactive,inactive,inactive,39.9 µM (active),inactive,35.7 µM (active) and 35.6 µM (active),inactive,5.65 µM (active) and 7.96 µM (active),,,
CCCCC(C#N)(Cn1cncn1)c1ccc(Cl)cc1 (centres undefined),inactive,inactive,inactive,inactive,30.5 µM (active) and inactive,inactive,inactive,inactive,inactive,,794 nM (active) and 633 nM (active),28.2 µM (active) and 25.2 µM (active),,inactive,158 nM (active) and 224 nM (active),,,
C[N+](C)(C)CC(=O)O,inactive,inactive,inactive,inactive,inactive,inactive,inactive,inactive,inactive,inactive,inactive,inactive,inactive and 17.4 µM (active),inactive,,-1.07% (inactive),inactive,inactive
C[C@]12CC[C@H]3[C@@H](CCC4=CC(=O)CC[C@@H]43)[C@@H]1CC[C@@H]2O,inactive,inactive,inactive,inactive,inactive,inactive,inactive,inactive,inactive,inactive,39.6 µM (active) and 8.71 µM (active),inactive,inactive,inactive,inactive,,,
CC(C)(O)C(=O)Nc1ccc([N+](=O)[O-])c(C(F)(F)F)c1,inactive,44.2 µM (active) and 39.8 µM (active),inactive,inactive,27.9 µM (active) and 25.1 µM (active),inactive,inactive,inactive,inactive,,18.2 µM (active) and 26 µM (active),25.7 µM (active) and 29.2 µM (active),7.25 µM (active) and 6.53 µM (active),inactive,40.8 µM (active),,,
O=[N+]([O-])/N=C1\NCCN1Cc1ccc(Cl)nc1,inactive,inactive,inactive,inactive,inactive,inactive,inactive,inactive,inactive,inactive,inactive,inactive,inactive,inactive,inactive,-0.749% (inactive),inactive,inactive
CCOP(=S)(OCC)OP(=S)(OCC)OCC,inactive,inactive,inactive,inactive,inactive,8.18 µM (active) and 5.03 µM (active),72.9 µM (active) and 79.6 µM (active),10.3 µM (active) and 11.2 µM (active),36.5 µM (active) and 20 µM (active),inactive,8.18 µM (active) and 17.8 µM (active),32.6 µM (active) and 35.6 µM (active),,inactive,32.6 µM (active) and 39.9 µM (active),,,
O=NN(c1ccccc1)c1ccccc1,inactive,inactive,inactive,inactive,inactive,inactive,inactive,inactive,inactive,21.9 µM (active) and inactive,39 µM (active) and 35.6 µM (active),34.8 µM (active) and 63.3 µM (active),34.8 µM (active),inactive,inactive,,,
c1ccc(C2CO2)cc1 (centres undefined),inactive,inactive,inactive,inactive,inactive,inactive,inactive,inactive,inactive,inactive,inactive and 35.6 µM (active),inactive and 71 µM (active),inactive,inactive,,,,
CC(C)(c1ccc(OCC2CO2)cc1)c1ccc(OCC2CO2)cc1 (centres undefined),inactive,inactive,inactive,inactive,69.5 µM (active),inactive,inactive,inactive,inactive,inactive,50.9 µM (active) and 79.6 µM (active),64.1 µM (active) and 39.9 µM (active),inactive,inactive,inactive,,,
CCCCCCCC[N+](C)(CCCCCCCC)CCCCCCCC,54.4 µM (active) and 15.4 µM (active),13.7 µM (active) and 4.86 µM (active) and 6.11 µM (active),12.2 µM (active) and 13.7 µM (active),61 µM (active) and 15.4 µM (active) and 21.7 µM (active),12.2 µM (active) and 2.44 µM (active),inactive,79.5 µM (active) and inactive and 71 µM (active),63.2 µM (active) and inactive and 79.6 µM (active),inactive,28.2 nM (active) and 56.5 nM (active) and 564 nM (active),5.63 µM (active) and 3.56 µM (active) and 31.7 µM (active),28.2 µM (active) and 2.83 µM (active) and 35.6 µM (active),39.8 µM (active) and 35.6 µM (active),21.8 nM (active) and 39 nM (active) and 977 nM (active),,,,
CNC(=O)CSP(=S)(OC)OC,inactive,14.1 µM (active) and inactive,inactive,inactive,62.8 µM (active) and inactive,inactive,inactive,inactive,inactive,inactive and 35.5 µM (active),10.3 µM (active) and 20 µM (active),36.6 µM (active) and 20 µM (active),,inactive,,,,
O=C(O)c1nn(Cc2ccc(Cl)cc2Cl)c2ccccc12,inactive,inactive,inactive,inactive,60.7 µM (active) and inactive,inactive,inactive,inactive,inactive,62.8 µM (active) and inactive,inactive,70.5 µM (active) and inactive,inactive,inactive,inactive,,,
